What was measured:
Assay in all cases: PBM binding z-score (relative to random genomic background probes); higher = stronger binding; sequences stand for … in GC…GCGATTGACAGCGTAGAATGAAGG
[1] = system: FXR:RXRa (NR concentration 270 nM, RXRa partner concentration 90 nM)
Outline: (§1)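 Binding buffer was PBS pH 7.4 with 2% milk, 0.02% Triton X-100, 1 mM DTT, 0.2 mg/mL BSA and 0.4 mg/ml salmon testes DNA. In it, ligand-free nuclear receptor dimers were incubated 1 h on custom Agilent 4×180K protein-binding microarrays carrying double-stranded probes. Antibodies against each partner (one per run) detected binding, and z-scores were calculated against random background probes after regression normalization of scanned fluorescence.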

[2] = system: LXRa:RXRa (NR concentration 270 nM, RXRa partner concentration 90 nM)
Outline: as §1

[3] = system: LXRa homodimer (NR concentration 270 nM)
Outline: as §1

[4] = system: LXRb:RXRa (NR concentration 270 nM, RXRa partner concentration 90 nM)
Outline: as §1

[5] = system: LXRb homodimer (NR concentration 270 nM)
Outline: as §1

[6] = system: PPARa:RXRa (NR concentration 270 nM, RXRa partner concentration 90 nM)
Outline: as §1

[7] = system: PPARg:RXRa (NR concentration 180 nM, RXRa partner concentration 90 nM)
Outline: as §1

[8] = system: PPARg:RXRa 270nM:90nM, anti-RXR (NR concentration 270 nM, RXRa partner concentration 90 nM)
Outline: as §1

[9] = system: PPARg:RXRa 30nM:10nM, anti-RXR (NR concentration 30 nM, RXRa partner concentration 10 nM)
Outline: as §1

[10] = system: PPARg:RXRa 90nM:30nM, anti-RXR (NR concentration 90 nM, RXRa partner concentration 30 nM)
Outline: as §1

[11] = system: PPARg:RXRa DBDmut IVT, anti-RXR (DBD mutation: RXRa K156A/R161A, NR concentration 270 nM, RXRa partner concentration 90 nM)
Outline: as §1

[12] = system: PPARg:RXRa IVT, anti-PPARg (NR concentration 270 nM, RXRa partner concentration 90 nM)
Outline: as §1

[13] = system: PPARg DBDmut:RXRa IVT, anti-PPARg (DBD mutation: PPARg1 K132A/R137A, NR concentration 270 nM, RXRa partner concentration 90 nM)
Outline: as §1

[14] = system: PPARg DBDmut IVT, anti-PPARg (DBD mutation: PPARg1 K132A/R137A, NR concentration 270 nM)
Outline: as §1

[15] = system: PPARg homodimer (NR concentration 180 nM)
Outline: as §1

[16] = system: PXR:RXRa (NR concentration 270 nM, RXRa partner concentration 90 nM)
Outline: as §1

[17] = system: PXR homodimer (NR concentration 270 nM)
Outline: as §1

[18] = system: RARa:RXR (NR concentration 270 nM, RXRa partner concentration 90 nM)
Outline: as §1

[19] = system: RARa homodimer (NR concentration 270 nM)
Outline: as §1

[20] = system: RARb:RXRa (NR concentration 270 nM, RXRa partner concentration 90 nM)
Outline: as §1

Sequence | PBM binding z-score [1] | PBM binding z-score [2] | PBM binding z-score [3] | PBM binding z-score [4] | PBM binding z-score [5] | PBM binding z-score [6] | PBM binding z-score [7] | PBM binding z-score [8] | PBM binding z-score [9] | PBM binding z-score [10] | PBM binding z-score [11] | PBM binding z-score [12] | PBM binding z-score [13] | PBM binding z-score [14] | PBM binding z-score [15] | PBM binding z-score [16] | PBM binding z-score [17] | PBM binding z-score [18] | PBM binding z-score [19] | PBM binding z-score [20]
GGAACGAGGGCAAGTTTATAGCAGAGTTTGATGG | 0.688 | 0.332 | -0.039 | 0.229 | -0.306 | 1.61 | 1.24 | 0.978 | 0.337 | 0.307 | 3.91 | 2.81 | 0.157 | -0.37 | 0.767 | 1.13 | 1.44 | 0.25 | -0.0736 | 2.6
TCTCGGAGGCCACGAAAGGTCAGAGCTCGACATC | 3.4 | 5.27 | 1.95 | 3.63 | -0.386 | 3.82 | 1.39 | 2.91 | 2.22 | 2.46 | 1.78 | 1.96 | 0.112 | -0.0793 | 2.29 | 4.58 | -0.146 | 4.54 | 0.24 | 4.24
TATACAGGGTCAAAGGCCAGAGAACGAATGTCGA | 6.59 | 6.22 | 2.13 | 4.88 | 2.25 | 6.02 | 8.23 | 7.5 | 5.41 | 7.34 | 2.4 | 4.67 | 1.74 | 1.99 | 2.58 | 4.27 | 0.698 | 6.02 | 1.1 | 4.27
AATACAGGGTCACTAGGCCACAGTAGGTACGAAT | 6.38 | 4.76 | 1.17 | 4.02 | 1.04 | 6.17 | 8.82 | 7.43 | 4.24 | 6.72 | 4.65 | 6.73 | 4.31 | 2.11 | 3.96 | 3.36 | 0.57 | 4.14 | 1.37 | 4.27
CGTCCAAGGTCAAAGGTGAGTGAAGAGATGACGG | 7.3 | 5.66 | 0.771 | 4.65 | 1.11 | 6.66 | 8.58 | 7.77 | 5.88 | 7.38 | 4.29 | 5.13 | 0.48 | -0.248 | 2.01 | 5.5 | 1.01 | 7.17 | 1.07 | 5.55
GCCCGGAGGACAAGGTCAGAGCTTTGTCCGTAGA | 1.63 | 1.41 | -0.287 | 1.05 | -1.25 | 1.98 | -0.107 | 0.592 | -0.793 | -0.158 | -0.658 | 0.093 | -1.17 | -2.1 | 0.821 | 1.56 | -0.306 | 2.17 | -1.21 | 3.16
GCTACAGGGTCAGCTAGAGGCCAGAGTATGGAAA | 4.62 | 2.54 | -0.26 | 2.36 | -0.67 | 4.6 | 2.79 | 2.91 | 0.541 | 1.78 | 1.26 | 1.75 | -0.627 | -0.389 | 1.43 | 3.1 | -0.36 | 4 | -0.208 | 4.32
CAAACTAGGTCATAGAGGTCAAAGTCCGTGCGTA | 7.25 | 6.71 | 8.36 | 6.15 | 2.33 | 6.49 | 9.13 | 7.74 | 6.17 | 7.92 | 8.2 | 8.54 | 1.02 | 1.45 | 5.21 | 6.75 | 12.4 | 6.77 | 2.28 | 5.12
CCAGAAAGGTGAGAAGGTAACTCAGCCTCGATTA | 0.521 | 0.782 | -0.167 | 0.842 | -0.293 | 2.47 | 1.02 | 1.49 | 0.32 | 0.796 | 2.89 | 1.98 | -0.302 | -0.361 | 1.15 | 0.319 | -0.419 | 1.28 | 0.133 | 2.67
GCGACTGTGGCATCAGCAGGTTACCATAACTTAA | -0.475 | -0.391 | -0.237 | -0.0453 | -0.969 | 0.0749 | 0.0982 | -0.457 | -0.399 | -0.487 | 0.287 | 0.27 | -0.703 | -1.08 | -0.566 | -0.281 | -0.227 | 0.0331 | -0.798 | 0.00959
TCCATTAGTTGAAGGGCAACCGACGAGTCCGTTT | 1.27 | 1.35 | 0.397 | 1.23 | 0.255 | 1.18 | 0.134 | 2.23 | 3.64 | 3.02 | 2.37 | 0.637 | 0.0905 | 0.783 | 1.13 | 1.16 | 0.683 | 0.989 | 0.466 | 1.86
GCTATTAGTCGAAAGGGCAACCGAATGATTCTCG | 0.296 | 0.236 | 0.214 | 0.479 | -0.262 | 1.74 | 2.25 | 4.04 | 2.32 | 3.76 | 0.549 | 0.458 | 0.65 | 0.0546 | 0.852 | 0.446 | -0.0421 | 0.942 | 0.125 | 2.07
TGGATGAGGTTAAAGATCAGGGAACGTGGCGTCG | 3.69 | 2.74 | 0.085 | 2.45 | 1.54 | 4.13 | 3.75 | 4.84 | 3.49 | 4.98 | 0.289 | 1.92 | 1.51 | 0.255 | 1.99 | 2.71 | 1.07 | 3.96 | 0.62 | 2.37
CAAACTAGGTCACAGAGGTCAATGTCCGTGCGTA | 6.85 | 6.22 | 6.83 | 6.14 | 1.81 | 6.32 | 10 | 8.44 | 6.44 | 8.59 | 8.72 | 9.05 | 4.01 | 2.12 | 4.75 | 6.6 | 10.6 | 7.36 | 2.65 | 5.17

— the supplement of paper PMC6555819
